Compound activity as filed in PubChem BioAssay.
A selection: hits, their analogues and other compounds. The true share with any hit is near 2.1%.
Rin1 Abl inh = blocks binding of human Rin1 to Abl | TR-FRET Rin1/Abl binding, biochemical | inhibition, % at 7.35 µM | hit rate 0.4% among 360,000 | AID 588664; in the data active means inhibition above about 5%, passing the limit was not always enough
Calb FLC = affects C. albicans growth with fluconazole; C. albicans CaCi-2 (fluconazole-resistant clinical isolate) + fluconazole, Alamar Blue growth, 48 h; growth inhibition, % (no concentration beside the values); hit rate 0.57% among 300,000; AID 1979;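 active means growth inhibition above about 58% in most replicates, limit read from the data, passing the limit was not always enough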;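 further: all wells also contain fluconazole at 8 µg/ml as a sub-toxic cotreatment; 0% = median of DMSO wells and 100% = median of geldanamycin control wells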
Fh CTSL1 inh = blocks F. hepatica cathepsin L1 in PFM18AAP counter-screen | recombinant F. hepatica cathepsin L1, Z-Leu-Arg-MCA fluorescence | inhibition, % at 5.96 µM | hit rate 0.49% among 300,000 | AID 1906;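 active means inhibition above the mean of all tested compounds plus 3 SD, set per screening campaign, cut at about 17% in these data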;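 further: 0% = plate median of test compound wells and 100% = 1 µM Z-Phe-Ala-diazomethylketone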
M18AAP inhibitor = blocks P. falciparum M18 aspartyl aminopeptidase; hit rate 1.2% among 290,000; inhibition, % at 7.35 µM; AID 1822; recombinant PfM18AAP, H-Glu-NHMec fluorogenic cleavage;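 active means inhibition above the campaign mean inhibition over all tested compounds plus 3 SD, cut at about 28% in these data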;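 further: 0% = plate median of test compound wells and 100% = 2 mM ZnCl2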
* marks the source's active call; other numbers are inactive results.

`CCOC(=O)C1=CCN(S(=O)(=O)c2ccc(C)cc2)C1c1cccs1` (centres undefined) gave Rin1 Abl inh 3.5.
For COc1cccc(COc2cc3ccccc3nc2C)c1 the results were Rin1 Abl inh 3.9, Calb FLC 100.2*, Fh CTSL1 inh 0.2 and M18AAP inhibitor 1.5.
For COc1ccc(C(=O)/C=C2\Sc3ccccc3N2C)cc1 the results were Rin1 Abl inh 0.2, Calb FLC 0.3, Fh CTSL1 inh 0.9 and M18AAP inhibitor 18.7.
For COc1ccccc1-[n+]1c(C)cc(/C=C2\Sc3ccccc3N2C)cc1C the results were Rin1 Abl inh -56.4, Calb FLC -9.2, Fh CTSL1 inh 3.8 and M18AAP inhibitor 47.8*.
For COc1ccccc1NC(=O)C(C)Sc1nccn1C (centres undefined) the results were Rin1 Abl inh 0.6.
Screening CCn1c2ccc(C)cc2c2nnc(NN)nc21 returned Rin1 Abl inh -2.8, Calb FLC 2.0, Fh CTSL1 inh 0.6 and M18AAP inhibitor 10.9.
`CCNc1nc(NC(C)C)nc(NC(C)(C)C)n1` gave Rin1 Abl inh 1.7, Calb FLC 83.1*, Fh CTSL1 inh -6.7 and M18AAP inhibitor -3.8.
Screening Cc1c(F)cccc1NS(=O)(=O)c1ccc2c(c1)n(C)c(=O)c(=O)n2C returned Rin1 Abl inh 2.5, Calb FLC 2.4, Fh CTSL1 inh -5.1 and M18AAP inhibitor 3.9.
Screening N=C(N)c1ccc(/C=C/c2ccc(C(=N)N)cc2O)cc1 returned Rin1 Abl inh -20.8, Calb FLC 94.7*, Fh CTSL1 inh -1.1 and M18AAP inhibitor -14.6.
CC(=O)Nc1cccc(-c2ccnc3c2CC(C(=O)NCc2ccncc2)O3)c1 (centres undefined) was read as Rin1 Abl inh -2.5.
For O=[N+]([O-])c1cc(O)c2ncccc2c1 the results were Calb FLC 104.8*, Fh CTSL1 inh 11.2 and M18AAP inhibitor -12.1.
Screening COc1cc(C(=S)N2CCOCC2)cc(OC)c1OC(=O)c1ccc(F)cc1 returned Rin1 Abl inh 1.2, Calb FLC 4.8, Fh CTSL1 inh 0.6 and M18AAP inhibitor 29.4*.
`COc1ccc(OC)c(CNS(=O)(=O)c2cc(CN3C(=O)c4cccnc4C3=O)ccc2OC)c1` gave Rin1 Abl inh 2.8, Calb FLC -4.6, Fh CTSL1 inh -4.7 and M18AAP inhibitor 1.4.
For CCOC(=O)c1c(NC(=O)CSc2n[nH]c(-c3ccco3)n2)sc(C)c1C the results were Rin1 Abl inh 3.4, Calb FLC -7.6, Fh CTSL1 inh -5.9 and M18AAP inhibitor 30.8*.
For Cc1cc2oc(=O)cc(CN3CCCCC3C)c2cc1C (centres undefined) the results were Rin1 Abl inh 1.9, Calb FLC -6.3, Fh CTSL1 inh 10.1 and M18AAP inhibitor 18.1.
`c1ccc(C[n+]2csc3ccccc32)cc1` gave Rin1 Abl inh -1.8, Calb FLC inconclusive, Fh CTSL1 inh -1.9 and M18AAP inhibitor 30.2*.
`CC(C)CCNC(=O)C1CCN(S(=O)(=O)c2ccc3c(c2)CC(C)N3C(=O)C2CC2)CC1` (centres undefined) gave Rin1 Abl inh -0.5, Calb FLC -2.9, Fh CTSL1 inh -0.8 and M18AAP inhibitor 3.1.
For O=C(NNc1ccc(C2CCCCC2)cc1)C(O)(c1ccccc1)c1cccs1 (centres undefined) the results were Rin1 Abl inh 3.9, Calb FLC 16.6, Fh CTSL1 inh 0.4 and M18AAP inhibitor 1.7.
O=C1CCC/C(=N/NC(=O)c2cc(NS(=O)(=O)c3cccs3)cc(NS(=O)(=O)c3cccs3)c2)C1 was read as Rin1 Abl inh -1.5, Calb FLC -5.0, Fh CTSL1 inh -8.5 and M18AAP inhibitor 29.6*.
CC1(C(=O)Nc2ccc3c(c2)OCCO3)CCN1C(=O)c1ccco1 (centres undefined) was read as Rin1 Abl inh 3.1.
For C[C@H](CO)N1C[C@H](C)[C@@H](CN(C)S(=O)(=O)c2cn(C)cn2)Oc2c(NS(=O)(=O)c3cn(C)cn3)cccc2C1=O the results were Rin1 Abl inh -1.9.
For O=C(Cc1cccs1)NNC(=S)NC(=O)c1ccc(F)c(F)c1 the results were Rin1 Abl inh -4.6, Calb FLC 49.3, Fh CTSL1 inh 3.0 and M18AAP inhibitor 44.1*.
Screening C=CCn1c(N)nc2ccccc21 returned Rin1 Abl inh 0.3, Calb FLC 82.3*, Fh CTSL1 inh 2.7 and M18AAP inhibitor 5.5.
Screening CC(C)NCC(O)c1ccc(NS(C)(=O)=O)cc1 (centres undefined) returned Rin1 Abl inh 1.1, Fh CTSL1 inh 3.9 and M18AAP inhibitor 1.2.
Screening CN(Cc1ccccc1)CC(O)COc1ccc(CNCc2nccn2C)cc1 (centres undefined) returned Rin1 Abl inh 1.8, Calb FLC -14.1, Fh CTSL1 inh 17.7* and M18AAP inhibitor -0.5.
For C=CCn1c2ccccc2c(=O)c2cc(C#Cc3ccccn3)ccc21 the results were Rin1 Abl inh -2.3.
For Cc1nn(CC(=O)NC2CC2)c(C)c1S(=O)(=O)NC(C)(C)C the results were Rin1 Abl inh -1.9.
Screening O=C(O)C1=C[C@H](c2csc3ccccc23)C[C@H](OCCCCO)O1 returned Rin1 Abl inh 1.4, Calb FLC 6.1, Fh CTSL1 inh 5.7 and M18AAP inhibitor -1.1.
For COc1ccc(N(C(=O)c2snc(C(N)=O)c2N)C(C(=O)NC2CCCCC2)c2ccc(C)o2)cc1 (centres undefined) the results were Rin1 Abl inh 0.9, Calb FLC 42.1, Fh CTSL1 inh 0.4 and M18AAP inhibitor 7.3.
`O=C(NCc1ccccn1)c1n[nH]c(=O)c2ccccc12` gave Rin1 Abl inh -0.4, Calb FLC -3.2, Fh CTSL1 inh -6.3 and M18AAP inhibitor 0.7.
`O=C(CCl)Nc1nc(-c2ccco2)c(-c2ccco2)s1` gave Rin1 Abl inh -1.5, Calb FLC 6.7, Fh CTSL1 inh 21.2* and M18AAP inhibitor 36.0*.
Screening CCOc1ccc(C(=S)N2CCCC2)c(OCC)c1 returned Rin1 Abl inh -1.2, Calb FLC 0.3, Fh CTSL1 inh 5.9 and M18AAP inhibitor 29.6*.
Screening CCCCCCCCCCn1ccc(=N)cc1 returned Rin1 Abl inh -0.4, Calb FLC 108.0*, Fh CTSL1 inh 1.4 and M18AAP inhibitor -0.9.
`O=C(CCc1ccccc1)NNC(=S)NC(=O)c1ccc(Cl)cc1` gave Calb FLC 80.0*, Fh CTSL1 inh 3.0 and M18AAP inhibitor 3.8.
Screening CCCCNC(=O)Nc1ncn[nH]1 returned Rin1 Abl inh 1.1, Calb FLC 7.0, Fh CTSL1 inh -0.6 and M18AAP inhibitor 29.0*.
`O=[N+]([O-])C(=C1Nc2ccccc2N1)C(Cl)=C(Cl)Cl` gave Rin1 Abl inh -0.6, Calb FLC 12.3, Fh CTSL1 inh 19.6* and M18AAP inhibitor -2.2.
COc1cc(CCC(=O)OCC(=O)Nc2cc(S(=O)(=O)N3CCOCC3)ccc2Cl)cc(OC)c1OC was read as Rin1 Abl inh 2.4.
Screening CCOC(=O)COc1nc(N(C)C)nc(N(C)C)n1 returned Rin1 Abl inh 1.1, Calb FLC 5.0, Fh CTSL1 inh -0.9 and M18AAP inhibitor -6.5.
For O=c1cc(-c2ccc(O)cc2)oc2c(C3O[C@H](CO)[C@@H](O)[C@H](O)[C@H]3O)c(O)cc(O)c12 (some centres undefined) the results were Rin1 Abl inh 0.4 and Fh CTSL1 inh 8.3.
Screening COc1c(Br)cc([N+](=O)[O-])c(OC)c1C(=O)NC(=O)Nc1c(Cl)cccc1Cl returned Rin1 Abl inh -1.5, Calb FLC 84.4*, Fh CTSL1 inh -7.0 and M18AAP inhibitor 11.4.
